# According to ChEMBL document CHEMBL3988442, “University of Dundee, Small-Polar-MMV Screening Library” (2021):
# The whole screen tested about 48,000 compounds, of which about 13,000 (27%) showed an effect of 50% or more. Some of the results follow.
# Tested on: Wolbachia pipientis
# Test: Anti-Wolbachia Cell-Based Screen
# Format: functional
# Set-up: scale not given: in the data most compounds retested in dose-response had high values
# Conditions: 5 µM
row,Compound,Percent Effect
1,CC(NC(=O)C(C)(C)C#N)c1ccc(OCC2CC2)c(F)c1 (stereo not drawn),5.136%
2,Cc1noc(CNc2c(N3CCCC3)cccc2N2CCCC2)n1,12%
3,COc1ccc2nc(O)c(CN(C)Cc3ncc[nH]3)cc2c1,-3.339%
4,O=C(c1cc(F)ccc1F)C1CCN(C(=O)c2ccccn2)CC1,7.01%
5,CS(=O)(=O)N1C[C@@H](F)[C@@H](OCc2nc3ccccc3o2)C1,18.73%
6,CCn1cc(CN2CCCN(C(=O)CCSC)CC2)cn1,96.36%
7,CNC(=O)[C@@]12CCC3(CCN(C(=O)C(C)C)CC3)[C@@H]1CN(S(C)(=O)=O)C2,104.1%
8,COCCCN(Cc1ccncc1)c1cc(C)ncn1,0.1133%
9,CCc1cc(CNC(=O)N(C2CC2)C(C)c2ccco2)[nH]n1 (stereo not drawn),-14.67%
10,Cc1nnc([C@@H]2C[C@H]3CN(C(=O)c4c(C)noc4C)C[C@H]3O2)[nH]1.O=C(O)C(F)(F)F,-14.34%
11,COCC(=O)N1CCN(C(C)=O)C[C@@H]1C(=O)OC,18.89%
12,Cc1cc(CNC(=O)c2cc(NC(=O)C(C)C)ccc2Cl)no1,18.73%
13,O=C(O)C(F)(F)F.O=C([C@@H]1COC[C@H]2CN(C3CCOCC3)C[C@H]21)N1CCCO1,1.407%
14,CSCc1cccc(S(=O)(=O)N2CCSCC2)c1,9.116%
15,CCC1=N[C@@]2(CC[C@@H]3CN(C(=O)NCc4ccccc4)C[C@@H]32)C(=O)N1C,-13.65%
16,CN(C)C(=O)Cn1c2c(ccc1=O)CC(NCc1cccnc1)CC2 (stereo not drawn),-16.54%
17,CC(C)C(=O)N1CCC2(CC1)NC(=O)[C@H]1CN(C(=O)N(C)C)C[C@H]12,-23.47%
18,CCCn1nc(C(=O)NCCc2nnc3n2CCC3)ccc1=O,5.324%
19,CCn1ncnc1C(C)Nc1cc(C2CCNCC2)nc(C)n1 (stereo not drawn),90.92%
20,CCN1CCO[C@@H]2CN(S(=O)(=O)c3cccs3)CC[C@@H]2C1.O=C(O)C(F)(F)F,101.9%
21,CC(C)Nc1ncnc2c1CCN(Cc1ccoc1)CC2,96.99%
22,Cc1cc(C)n(CCC(=O)OCC(=O)N2CCc3sccc3C2)n1,1.296%
23,COCC(=O)N(Cc1cccc(C)c1)Cc1ccccc1OC,-10.99%
24,COc1ccc(CN2CCCCC2Cn2nc(C)nc2C)cc1F (stereo not drawn),112.6%
25,CC(C)NC(=O)N1CCCCCC1C1CCN(c2ncccn2)CC1 (stereo not drawn),-15.72%

row,Compound,Percent Effect
1,Cc1cnc(CN2CCN(C(C)c3nc(C(C)C)no3)CC2)cn1 (stereo not drawn),10.96%
2,CCN(CC)C(CNCc1ccc(OC)c(F)c1)c1ccco1 (stereo not drawn),3.453%
3,COCCCC(=O)Nc1[nH]nc(-c2ccncc2)c1C,2.915%
4,Cc1ncsc1-c1cc(C(=O)NCCO)ccn1,109.9%
5,Cc1nnc2n1CCN(Cc1csc(CC(=O)N(C)C)n1)C2,-5.269%
6,O=C(CC1CC1)NC[C@]12COC[C@H]1CN(c1ncccn1)C2.O=C(O)C(F)(F)F,-5.322%
7,Cc1cc(C)c(CCNC(=O)NCCCC(N)=O)c(C)c1,-1.921%
8,CN1CCN(C(=O)[C@H]2C[C@H]3[C@H](CCN3Cc3nccs3)O2)CC1,108.2%
9,Cc1ccc(CNC(=O)Nc2nncs2)n1C,-4.226%
10,O=C(O)C(F)(F)F.O=C1NCC[C@]12CN(CC1CCOCC1)C[C@H]2c1ccccc1,108.1%
11,Cc1cc(CNC(=O)C2CCCN2C(=O)OC(C)(C)C)no1 (stereo not drawn),-19.91%
12,CC(C)c1ccc(C(=O)O)cc1S(=O)(=O)Nc1ccc(=O)n(C)c1,-9.9%
13,O=C(Nc1ccncc1)NC1CCN(c2ccccc2Cl)C1=O (stereo not drawn),1.637%
14,COc1cccc(CNCc2c(C(C)C)nn(C)c2N(C)C)c1OC,-9.439%
15,CC(C)(C)C(=O)N1CC[C@@H]2[C@H](CC1)N(S(C)(=O)=O)CCS2(=O)=O,98.9%
16,CN1CCC(NCC(O)c2cccc(OCc3ccccc3)c2)CC1 (stereo not drawn),116.6%
17,O=C(Nc1ccc(CN2CCOCC2)cc1)c1nccn2ccnc12,-3.19%
18,COCCCN1C(=O)CC[C@H]2CN(c3cnc4ccccc4n3)CC[C@H]21,2.221%
19,O=C(CCn1cccn1)N1C[C@@H]2CC[C@H](C1)N(Cc1ccccn1)C2=O,2.815%
20,CC1=N[C@@]2(CC[C@@H]3CN(CC(C)C)C[C@@H]32)C(=O)N1C.O=C(O)C(F)(F)F,8.258%
21,CCNC(=O)CNS(=O)(=O)c1cc(Br)ccc1F,-3.098%
22,CN1CCN(Cc2cnc3n2CCN(C(=O)c2cnccn2)C3)CC1,-7.558%
23,CCNC(=O)C1CCN(c2cc(-c3ccccc3F)nc3ccnn23)C1 (stereo not drawn),-1.287%
24,NC(=O)c1nnn(-c2ccc(Br)cc2)n1,2.849%
25,COCCCNC(=O)C1CCN(CC2(O)CCC(C)CC2)CC1 (stereo not drawn),-1.754%

row,Compound,Percent Effect
1,CN(Cc1cccnc1)[C@@H]1CN(Cc2ccccn2)[C@@H]2CCCO[C@H]12,150.6%
2,COC(C)C(=O)NS(=O)(=O)c1cccc2cc(C)cnc12 (stereo not drawn),-12.97%
3,CC(=O)N1CCN(C(=O)NCCCN(C(C)C)S(C)(=O)=O)CC1,-2.467%
4,COCC(=O)N1CC(c2ccnc(Nc3cc(C(F)(F)F)ccn3)n2)C1,171.1%
5,O=C(c1cnccn1)N1CCN(c2ccnc3ccsc23)CC1,3.546%
6,Cn1ccc(C(=O)N2CCC3(CCN3c3ncccn3)C2)n1.O=C(O)C(F)(F)F (stereo not drawn),111.1%
7,O=C(NCCN1CCc2ccccc21)c1cc(-c2ccc(O)cc2)n[nH]1,-2.452%
8,COc1ccc(C)c2c1N(C(=O)c1cnc(C)s1)CCC2,46.61%
9,O=C(Nc1nccs1)NC1CCOc2ccccc21 (stereo not drawn),5.946%
10,Cc1nnc(CN(C)CC2(O)CCCN(CCC3CCCCC3)C2=O)o1 (stereo not drawn),-32.48%
11,Cc1c[nH]c(CN(C)C(=O)c2ccc(CSc3nnc[nH]3)o2)n1,-3.87%
12,CCCc1noc(CN2CCCC2c2c(C)nn(C)c2OC)n1 (stereo not drawn),-3.307%
13,O=C(O)C(F)(F)F.O=C(O)C(F)(F)F.c1ccc(OC[C@]23COC[C@H]2CN(c2ncccn2)C3)nc1,-14.79%
14,NC(=O)c1cc2c(nc1CCOc1ccc(F)cc1)CCC2,109.9%
15,CN(C)C(=O)CN1CCC2(CCN(Cc3nccs3)CC2)C1=O.O=C(O)C(F)(F)F,-19.71%
16,CCN(CC)C(=O)CCNc1cncc(-n2nc(C)cc2C)n1,-4.875%
17,Cc1cc(N2CCc3c(ncn3C3CC3)C2)nc(N)n1,13.11%
18,CN(C)C(=O)C1CCN(C2CCN(CC3CCC3)CC2)CC1.O=C(O)C(F)(F)F.O=C(O)C(F)(F)F,115.1%
19,COCCOCC(=O)Nc1cccc(CN(C)C(C)=O)c1,3.065%
20,CC(C)c1cc(=O)[nH]c(-c2ccccc2CN2CCC(C)(C)C2)n1,32.6%
21,COc1ccc2c(c1)nc1n2[C@@H](CNCc2ccccc2)COC1,-7.543%
22,CN(C)[C@@H]1CO[C@H](CNC(=O)C2CCCC2)[C@H]1O,-8.236%
23,CC(=O)c1cnc(NCC2OCCc3ccccc32)nc1C (stereo not drawn),8.592%
24,CC(C)=CCN1CCC(c2nccn2Cc2cscn2)CC1,3.314%
25,CC(=O)N1CCN([C@@H]2CCC[C@@H](N(C)C(=O)C3CC3)[C@H]2O)CC1,98.54%

row,Compound,Percent Effect
1,CCn1ncc2c1CCCC2NCc1cc(Cl)c(OC)c(OC)c1 (stereo not drawn),-1.567%
2,O=C(Nc1ccc(F)cc1)N1C[C@H]2C[C@H](C(=O)N3CCCC3)[C@@H](C1)O2,125.2%
3,CCN1CC[C@@]2(C(=O)N3CCCC3)CCN(S(C)(=O)=O)CC[C@@H]12.O=C(O)C(F)(F)F,-22.27%
4,CSCCC(=O)N1CCCN(Cc2cnn(C(C)C)c2)CC1,82.47%
5,CN(C)CCN1CCCC12CCN(Cc1nccn1C)CC2.O=C(O)C(F)(F)F.O=C(O)C(F)(F)F.O=C(O)C(F)(F)F,106.1%
6,CCCN1CC2(CCN(C)CC2)CC1C(=O)NCc1cc(C)nn1C (stereo not drawn),6.557%
7,Cc1ccc2c(c1)C(N1CCOCC1)CC21CCNCC1 (stereo not drawn),-7.905%
8,Cc1noc(C)c1CCC(=O)N1CCN(CCn2cncn2)CC1,-13.84%
9,CCc1cc(CNC(=O)Nc2cc(F)ccc2N2CCCCC2)on1,-38%
10,CC(=O)NCCCC(=O)N1CCC(Sc2cccc(C)c2)CC1,104.7%
11,Cc1noc(C)c1CN1Cc2ccnn2CC(C(=O)NCC2CC2)C1.O=C(O)C(F)(F)F.O=C(O)C(F)(F)F (stereo not drawn),-16.43%
12,CC(=O)N1CCCC(c2nccnc2Nc2nc(C)cc(C)n2)C1 (stereo not drawn),92.16%
13,O=C(NCC1CCOC1)c1csc(-c2ccco2)n1 (stereo not drawn),5.751%
14,CN(Cc1cnccn1)C(=O)Nc1cc(F)cc(N2CCCC2)c1,16.17%
15,NC(=O)C(NC(=O)c1cc(Br)c[nH]1)c1ccccc1 (stereo not drawn),0.3716%
16,COc1cc(C(=O)N2CCC(Nc3cccnc3)CC2)ccc1C,66.95%
17,COc1ccc(-c2c(C(C)C)nn3c(=N)c(C#N)n[nH]c23)cc1,89.55%
18,O=C1CC2(CCN(Cc3ccc(-c4ccn[nH]4)s3)CC2)CN1,-9.036%
19,CCOC(=O)[C@H]1[C@@H](O)C(=O)N(C)C12CCN(C(=O)C(CC)CC)CC2,87.69%
20,N#CCCN(c1ccccc1)S(=O)(=O)CC1CCCCO1 (stereo not drawn),-2.973%
21,Cc1ncsc1C(=O)OCCN1CCCc2ccccc21,101.6%
22,CC1CCC(NS(=O)(=O)CC(=O)NC2(C(N)=O)CCCC2)CC1 (stereo not drawn),92.28%
23,COc1ccc(-n2nnc(C(N)=O)n2)cc1,106.9%
